According to PubChem BioAssay (Tox21):
Results filed as inconclusive are left out. Entries that show only a call come without a potency. Activity calls are given as the source filed them. Calls come from the whole dose curve; as a rule, active = well fitted cell-killing curve with a large enough effect in the repeat runs; inconclusive = weak or mixed curves, or effect the other way; inactive = flat fitted curve, though single readings scatter.

Assay: cAMP Responsive Elements (CRE) small molecule antagonists, cell-based qHTS assay: qHTS cell viability counter screen (AID 2060913); note: nearly all actives have a fitted effect of over 40% in size
Details: CRE-bla HEK293T viability, CellTiter-Glo luminescence, 5 h; series mostly up to 92.4 µM
Excerpt: U.S. Tox21 Program National Center for Advancing Translational Sciences [NCATS] Division of Preclinical Innovation [DPI] U.S. Environmental Protection Agency [EPA] National Institutes of Environmental Health Sciences [NIEHS] National Toxicology Program [NTP] U.S. Food and Drug Administration [FDA] Tox21 Assay Overview: CREB (cyclic-AMP Responsive Element Binding Protein) is a cellular transcription factor. It binds to certain DNA sequences called cAMP Responsive Elements (CRE) and regulates the transcription of the genes. […] This cell line can be used to find agonists/antagonists of the cyclic AMP signaling pathway. The activation of the report gene under culture conditions can be detected by fluorescence intensity. This cell line has been used to screen the Tox21 10K compound library to identify agonists that induce oxidative stress. The cytotoxicity of the Tox21 compound library against the CRE-bla cell line was tested in parallel by measuring the cell viability using CellTiter-Glo assay (Promega, Madison, WI) in the same wells.
Tox21 Assay Protocol Summary: CRE-bla Hek 293T cells were suspended in assay medium (DMEM containing 10% dialyzed FBS, 0.1 mM NEAA, 1 mM sodium pyruvate and 25 mM HEPES) and dispensed at 2,000 cells/4 uL /well into 1536-well black wall/clear bottom plates using a Multidrop Combi (ThermoFisher Scientific, Waltham, MA) dispenser. After the assay plates were incubated at 37 C/5% CO2 for 18 hrs, 23 nL of compounds dissolved in DMSO, positive controls or DMSO only was transferred to the assay plate by a pintool workstation (Kalypsys, San Diego, CA), followed by addition of 1 uL of 1.25uM NKH477 (0.25 uM as final concentration) in assay medium using a Flying Reagent Dispenser (Aurora Discovery, San Diego, CA). The plates were incubated at 37 C and 5% CO2 for 3 hrs. Then 1 uL of LiveBLAzer B/G FRET substrate (Invitrogen, Carlsbad, CA) was added to each well using Bioraptr Flying Reagent Dispenser (FRD, Aurora Discovery, San Diego, CA). The plates were incubated at room temperature for 2 h, then fluorescence intensities were measured using an Envision plate reader (PerkinElmer, Shelton, CT) at Excitation 405nm, Emission 460nm and 530nm. The % activity was determined from the ratio of 460nm/530nm. For cell viability readout that measures cytotoxicity, 4 uL /well of CellTiter-Glo reagent was added into the assay plates using Bioraptr FRD. After 30 min incubation at room temperature, the luminescence intensity in the assay plates was measured using a ViewLux (PerkinElmer, Shelton, CT) plate reader.

| Compound | Potency |
| --- | --- |
| CCCC/C=C/CCCCO | inactive |
| O=c1cc(O)c(Cl)c[nH]1 | inactive |
| O=S(=O)(O)CCS | inactive |
| OCc1ccccc1O | inactive |
| O=C1CC[C@H](C(=O)N2CCCCC2)N1 | inactive |
| N=C(N)c1ccc(OCCCOc2ccc(C(=N)N)cc2)cc1 | inactive |
| Cc1ccc([N+](=O)[O-])cc1N | inactive |
| OCc1c[nH]c2ccccc12 | inactive |
| CCCc1ccc(O)cc1 | inactive |
| CCC(CC)CO | inactive |
| CC(O)CCCCn1c(=O)c2c(ncn2C)n(C)c1=O (stereo not given) | inactive |
| C[C@@H]1CN(CCCn2c3ccccc3c3ccccc32)C[C@H](C)N1 | inactive |
| C=Cc1ccc(C(C)(C)C)cc1 | inactive |
| CCCNCCC | inactive |
| CCC(C(=O)OCCN(CC)CC)c1ccccc1 (stereo not given) | inactive |
| CCCC(=O)C(C)=O | inactive |
| Cn1cnc2c(F)c(Nc3ccc(Br)cc3Cl)c(C(=O)NOCCO)cc21 | inactive |
| C[N+]1(C)CCC(=C(c2ccccc2)c2ccccc2)CC1 | inactive |
| CC(=O)OC(C)OC(=O)C(C)c1ccc(-c2ccccc2)c(F)c1 (stereo not given) | inactive |
| CC(C)OC(=O)COc1ccc(Cl)cc1Cl | inactive |

| Compound | Potency |
| --- | --- |
| C=C(CC(=O)O)C(=O)O | inactive |
| COc1nc(C)nc(N)n1 | inactive |
| O=C(Cl)c1cc(C(=O)Cl)cc(C(=O)Cl)c1 | inactive |
| CCOC(=O)c1ccccc1C(=C1C=C(Br)C(=O)C(Br)=C1)c1cc(Br)c(O)c(Br)c1 | inactive |
| O=CNNC=O | inactive |
| COCc1c(C(C)C)nc(C(C)C)c(/C=C/[C@@H](O)C[C@@H](O)CC(=O)O)c1-c1ccc(F)cc1 | inactive |
| Cc1ccc(C)c(OCCCC(C)(C)C(=O)O)c1 | inactive |
| C=C(C)C(=O)OCCOCCOCCOCCOC(=O)C(=C)C | inactive |
| CCOc1nc2cccc(C(=O)O)c2n1Cc1ccc(-c2ccccc2-c2nn[nH]n2)cc1 | inactive |
| C1=CCC2CC=CC2C1 (stereo not given) | inactive |
| Nc1ccc(O)c(C(=O)O)c1 | inactive |
| CCC(C=O)CC | inactive |
| Cc1ccc(O)c([N+](=O)[O-])c1 | inactive |
| CC(C)OC(=O)c1cc2c(OCC(O)CNC(C)(C)C)cccc2[nH]1 (stereo not given) | inactive |
| O=C(Nc1ccc([N+](=O)[O-])cc1)Nc1ccc([N+](=O)[O-])cc1 (tested in a mixture with another compound) | inactive |
| CCOc1ccccc1O | inactive |
| CCCCCCCCN(C)CCCCCCCC | inactive |
| CC(=O)c1ccc2c(c1)[C@H](NC(=O)c1ccc(F)cc1)[C@@H](O)C(C)(C)O2 | inactive |
| CC(C)(O)C(=O)c1ccccc1 | inactive |
| Cc1c(Cn2ccnc2)c2ccccc2n1CCC(=O)O | inactive |
